# From PubChem BioAssay (NCATS)
# Values without a mark were called inactive. Records with an inconclusive call do not appear. Activity calls are given as the source filed them. Unless noted, the call rests on the fitted dose curve; in most records, active means well fitted curve in either direction with a large enough effect (not every such curve was filed as active); inconclusive means small, poorly fitted or top-dose-only effect, or another doubt; inactive means flat fitted curve, though single readings scatter.
# Columns and labels:
# [1] = target: Lysosomal acid glucosylceramidase (Homo sapiens) (UniProt P04062); assay: Glucocerebrosidase-p2 (AID 348; in the data active means potency below about 10 µM; further: potency means the concentration at half of the fitted maximal effect); conditions: purified GBA, blue fluorogenic substrate, 40 min
# Lysosomal acid glucosylceramidase (Homo sapiens), sequence (P04062 whole entry, looked up): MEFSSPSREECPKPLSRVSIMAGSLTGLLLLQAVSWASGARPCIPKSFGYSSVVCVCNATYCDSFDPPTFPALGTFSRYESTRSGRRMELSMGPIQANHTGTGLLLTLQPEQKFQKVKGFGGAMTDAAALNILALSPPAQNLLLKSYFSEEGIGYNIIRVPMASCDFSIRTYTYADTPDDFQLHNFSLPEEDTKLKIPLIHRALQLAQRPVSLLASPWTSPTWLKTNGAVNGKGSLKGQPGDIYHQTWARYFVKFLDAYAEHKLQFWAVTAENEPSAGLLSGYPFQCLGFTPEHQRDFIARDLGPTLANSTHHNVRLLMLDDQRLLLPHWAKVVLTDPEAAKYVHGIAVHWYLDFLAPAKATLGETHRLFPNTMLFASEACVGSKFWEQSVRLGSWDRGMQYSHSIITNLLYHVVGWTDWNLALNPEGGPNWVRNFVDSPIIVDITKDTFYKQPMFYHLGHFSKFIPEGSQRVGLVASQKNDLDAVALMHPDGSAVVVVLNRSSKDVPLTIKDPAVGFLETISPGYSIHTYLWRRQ
# Procedure, shortened: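 Normal human glucocerebrosidase (0.2 nM) with blue fluorogenic substrate (80 uM final) in citrate/phosphate pH 5.9 with 10mM sodium taurocholate, 0.01% tween-20; 40 min RT, NaOH/glycine stop; fluorescence Ex 365/Em 440; AC50 from a titration from 0.6 nM upwards.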
# [2] = AP1 Signaling Pathway (AID 357); conditions: ME-180 AP-1-bla reporter, EGF-induced, beta-lactamase ratio, 5 h; at 7.69 µM (top of the series) unless noted;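 further: ME-180 reporter cells stimulated with EGF at its EC50 level; on the % scale 0 is the no-effect control and ±100 the full control effect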
# Procedure, shortened: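 Beta-lactamase reporter under AP-1 response element, ME-180 background. Stimulus: EC50 EGF. Compound exposure 5 h, 37 °C. Detection: CCF4, 2.5 h RT, 460/530 nm. Values: AC50 from titration.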
# [3] = target: Cytochrome P450 1A2 (Homo sapiens) (UniProt P05177); assay: p450-cyp1a2 (AID 410; calls by dose curve; further: potency means the concentration at half of the fitted maximal effect;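 on activity change, negative = inhibition: -100% = full effect of reference inhibitor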); conditions: recombinant CYP1A2, luciferin-ME demethylation, luminescence; series mostly up to 11.4 µM
# Cytochrome P450 1A2 (Homo sapiens), sequence (P05177 whole entry, looked up): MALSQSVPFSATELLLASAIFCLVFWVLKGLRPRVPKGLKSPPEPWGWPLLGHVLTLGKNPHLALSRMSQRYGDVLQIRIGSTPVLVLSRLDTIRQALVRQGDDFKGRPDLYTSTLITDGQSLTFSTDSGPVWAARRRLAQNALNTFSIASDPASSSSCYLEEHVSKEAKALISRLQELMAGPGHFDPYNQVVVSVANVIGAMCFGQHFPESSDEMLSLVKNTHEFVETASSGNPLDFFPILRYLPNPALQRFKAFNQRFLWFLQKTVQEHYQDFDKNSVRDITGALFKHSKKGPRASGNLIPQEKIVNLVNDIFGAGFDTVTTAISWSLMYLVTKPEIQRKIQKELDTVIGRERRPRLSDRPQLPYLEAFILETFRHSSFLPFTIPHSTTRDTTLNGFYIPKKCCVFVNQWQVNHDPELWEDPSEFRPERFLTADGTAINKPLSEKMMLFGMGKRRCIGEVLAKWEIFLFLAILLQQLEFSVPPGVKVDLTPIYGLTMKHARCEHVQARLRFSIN
# Procedure, shortened: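 20nM CYP1A2, 100uM Luciferin-ME (=Km), 100mM KPO4; cpd 10 min RT; +NADPH regen, 60 min RT; stop/detect 20 min; luminescence. Normalized to furafylline 57 uM = full inhibition.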
# [4] = NFAT Signaling Pathway (AID 444); conditions: Jurkat NFAT-bla M1, carbachol, beta-lactamase ratio, 5 h; at 7.69 µM (top of the series) unless noted;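 further: carbachol stimulus at about its EC50 of 1 µM final; on the % scale 0 is the no-effect control and ±100 the full control effect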
# Procedure, shortened: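 Jurkat cells with NFAT-driven β-lactamase reporter and co-expressed M1 receptor, stimulated with carbachol (final 1 uM, ~EC50), compound titration, 5 h at 37 °C. CCF4 loaded 1 h at RT; 460/530 nm ratio gave %activity and AC50.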
# [5] = Stat Signaling Pathway (AID 446); conditions: ME-180 (cervical carcinoma) SIE beta-lactamase reporter, IL-6 stimulated, 5 h; at 7.69 µM (top of the series) unless noted;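 further: ME-180 cervical cancer cells given 40 pM IL-6 alongside compound; SIE-controlled beta-lactamase reporter measured as 460/530 nm FRET emission ratio; on the % scale 0 is the no-effect control and ±100 the full control effect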
# Procedure, shortened: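 Normalization used AC90 stimulation (300 pM IL-6) and AC90 inhibition (125 nM pan-JAK inhibitor at 40 pM IL-6). The underlying signal is SIE-driven beta-lactamase in ME-180 cells after 5 h IL-6 exposure with compound.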
# [6] = target: Glucocorticoid receptor (Homo sapiens) (UniProt P04150); assay: GR-GFP Redistribution (AID 450;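 active means compounds whose dose series gives a full or clear partial fitted curve of increased nuclear translocation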; further: potency means the concentration at half of the fitted maximal effect); conditions: U2OS GR-GFP nuclear translocation, laser cytometry, 2 h
# Glucocorticoid receptor (Homo sapiens), sequence (P04150 whole entry, looked up, the tested form may be a part): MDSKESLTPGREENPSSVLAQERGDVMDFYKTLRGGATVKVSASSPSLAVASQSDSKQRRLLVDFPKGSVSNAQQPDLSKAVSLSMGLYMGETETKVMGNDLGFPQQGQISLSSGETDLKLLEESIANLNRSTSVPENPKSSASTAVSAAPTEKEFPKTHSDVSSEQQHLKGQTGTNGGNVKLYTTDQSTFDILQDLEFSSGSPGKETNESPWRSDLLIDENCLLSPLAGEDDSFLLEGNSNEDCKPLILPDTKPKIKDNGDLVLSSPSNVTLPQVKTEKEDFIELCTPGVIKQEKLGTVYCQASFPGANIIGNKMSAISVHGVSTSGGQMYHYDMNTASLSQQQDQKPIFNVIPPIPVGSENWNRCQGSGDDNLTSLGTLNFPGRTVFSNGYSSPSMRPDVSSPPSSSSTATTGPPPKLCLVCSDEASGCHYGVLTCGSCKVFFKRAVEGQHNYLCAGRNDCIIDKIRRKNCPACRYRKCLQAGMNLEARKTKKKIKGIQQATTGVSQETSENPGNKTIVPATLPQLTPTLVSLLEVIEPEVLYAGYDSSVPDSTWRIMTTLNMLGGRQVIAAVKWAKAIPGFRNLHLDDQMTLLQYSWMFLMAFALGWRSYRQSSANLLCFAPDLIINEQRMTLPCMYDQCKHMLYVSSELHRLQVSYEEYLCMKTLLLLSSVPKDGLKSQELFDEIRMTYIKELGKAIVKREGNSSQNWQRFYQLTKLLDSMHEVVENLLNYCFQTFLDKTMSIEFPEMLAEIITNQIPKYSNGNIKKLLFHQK
# [7] = target: Glucocorticoid receptor (Homo sapiens) (UniProt P04150); assay: GR-EFC Redistribution (AID 451; calls by dose curve; further: potency means the concentration at half of the fitted maximal effect); conditions: CHO-K1 GR-EFC translocation, beta-gal luminescence, 2 h
# Procedure, shortened: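 CHO-K1 cells expressing nuclear EA and GR-ED fragments of b-gal; compounds titrated up to 46 uM final, 2 h at 37 C. GR nuclear translocation read as complemented b-gal luminescence after 1 h RT detection.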
# [8] = target: Mitogen-activated protein kinase 10 (Mus musculus) (UniProt Q61831); assay: JNK3 AlphaScreen Assay (AID 530); conditions: JNK3 lysate, c-Jun phosphorylation; series mostly up to 11.4 µM;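 further: kinase came from lysate of stimulated human HepG2 cells; signal reports phosphorylation of biotinylated GST-cJun 1-79 at Ser73 with 10 µM ATP; on the % scale 0 is the no-effect control and ±100 the full control effect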
# Procedure, shortened: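 HepG2 lysate (IL-1b/TNFa pre-activated) + biotin-GST-cJun 1-79 + anti-pSer73 cJun; cpd titration, 15 min RT; ATP 10 uM start; Tris pH 7.6, MgCl2, DTT, vanadate; beads in EDTA buffer; AlphaScreen.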
# [9] = target: 3',5'-cyclic-AMP phosphodiesterase 4B (Homo sapiens) (UniProt Q07343); assay: qHTS Assay for Inhibitors of PDE-IV (AID 607; active means well fitted activation curve with a large enough effect in the main read-out, with a control signal flat, not every such curve was filed as active; further: % of control where 0% means no effect); conditions: HEK293 ACTOne CNG channel cells, membrane potential fluorescence; series mostly up to 22.9 µM
# 3',5'-cyclic-AMP phosphodiesterase 4B (Homo sapiens), sequence (Q07343 whole entry, looked up): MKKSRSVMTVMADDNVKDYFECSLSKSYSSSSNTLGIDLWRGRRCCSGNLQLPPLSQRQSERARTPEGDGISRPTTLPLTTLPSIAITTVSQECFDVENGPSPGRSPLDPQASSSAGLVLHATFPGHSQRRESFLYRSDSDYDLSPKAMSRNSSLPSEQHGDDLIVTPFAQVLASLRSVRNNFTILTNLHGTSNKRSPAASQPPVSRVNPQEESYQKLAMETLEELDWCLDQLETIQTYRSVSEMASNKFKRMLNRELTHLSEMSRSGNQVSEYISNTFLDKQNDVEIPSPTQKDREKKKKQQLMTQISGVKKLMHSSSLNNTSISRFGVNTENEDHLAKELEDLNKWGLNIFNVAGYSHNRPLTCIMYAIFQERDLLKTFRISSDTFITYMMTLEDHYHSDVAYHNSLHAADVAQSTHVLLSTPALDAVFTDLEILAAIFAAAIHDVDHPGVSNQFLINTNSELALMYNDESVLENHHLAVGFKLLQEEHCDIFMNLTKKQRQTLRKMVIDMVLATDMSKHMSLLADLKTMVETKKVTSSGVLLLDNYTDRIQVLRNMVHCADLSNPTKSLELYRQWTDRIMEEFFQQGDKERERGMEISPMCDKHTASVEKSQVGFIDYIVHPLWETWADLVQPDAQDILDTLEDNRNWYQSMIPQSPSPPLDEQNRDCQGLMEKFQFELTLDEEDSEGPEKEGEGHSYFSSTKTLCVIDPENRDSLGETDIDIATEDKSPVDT
# Procedure, shortened: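 HEK293 ACTOne cells with CNG channel (1000/well), endogenous PDE4; membrane potential dye, compounds up to 22.9 uM final. Fluorescence Ex 535/Em 590; RO 20-1724 (100 uM final) as reference.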
Structure (SMILES),Potency [1],"activity change, negative = inhibition [2]",Potency [3],"activity change, negative = inhibition [4]","activity, negative = inhibition [5]",Potency [6],Potency [7],Potency [8],Potency [9],"activity change, negative = inhibition [3]"
COc1cc2ccc([C@H](C)NCC#N)cc2cc1OC,> 11.4 µM,-11.4%,0.501 µM (active),9.37%,-0.292%,> 46 µM,> 9.22 µM,inactive,inactive,–
N[C@H](C(=O)O)[C@H](N)C(=O)O,> 11.4 µM,9.49%,inactive,-1.65%,4.68%,> 46 µM,> 9.22 µM,inactive,inactive,–
O=C(O)c1ccc(Cc2ccccc2C(=O)O)cc1,> 11.4 µM,-5.89%,inactive,5.4%,-2.65%,> 46 µM,> 9.22 µM,inactive,inactive,–
NC(N)=NC(N)=Nc1ccc(S(=O)(=O)O)cc1,> 11.4 µM,1.18%,inactive,0.0165%,-0.308%,> 46 µM,> 9.22 µM,inactive,inactive,–
CC[C@](N)(C(=O)O)C(C)C,> 11.4 µM,6.23%,inactive,-9.09%,-6.84%,> 46 µM,> 9.22 µM,inactive,inactive,–
NC(N)=N/N=C(\c1ccc(Cl)cc1)C1CC1,> 11.4 µM,8.61%,0.794 µM (active),-17.9%,-1.61%,> 46 µM,> 9.22 µM,inactive,inactive,–
NC(N)=NC[C@@H]1CCCCCCN1,> 11.4 µM,2%,inactive,4.87%,-5.43%,> 46 µM,> 9.22 µM,inactive,inactive,–
O=C(O)c1ccc(OCc2ccccc2)c(Cl)c1,> 11.4 µM,-4.15%,–,2.05%,6.68%,> 46 µM,> 9.22 µM,inactive,inactive,-3.2% [at 2.29 µM]
O=C(O)CCC(=O)c1ccc(Cl)cc1,> 11.4 µM,11.6%,inactive,-7.55%,17.9%,> 46 µM,> 9.22 µM,inactive,inactive,–
COc1cc(C)cc(OC)c1/C=C\C(=O)O,> 11.4 µM,12.4%,inactive,8.76%,7.32%,> 46 µM,> 9.22 µM,inactive,inactive,–
CC(C)[C@@H](C)/C=C\[C@@H](C)[C@@H]1CC[C@H]2C3=CC=C4C[C@@H](O)CC[C@]4(C)[C@H]3CC[C@]21C,> 11.4 µM,-3.49%,inactive,25.1%,-5.31%,> 46 µM,> 9.22 µM,inactive,inactive,–
[O-][N+]1(CC[N+]2([O-])CCCCC2)CCCCC1,> 11.4 µM,-8.89%,inactive,2.18%,-8.8%,> 46 µM,> 9.22 µM,inactive,inactive,–
CC1(C)O[C@H]2[C@@H](c3[nH]nc4c(=O)[nH]c(=O)[nH]c34)OC[C@H]2O1,> 11.4 µM,8.08%,inactive,-14.8%,8.45%,> 46 µM,> 9.22 µM,inactive,inactive,–
CC(C)C(=O)Cc1ccc2ccccc2n1,> 11.4 µM,-4.8%,3.16 µM (active),12.2%,3.27%,> 46 µM,> 9.22 µM,inactive,inactive,–
Nc1ncnc2c1ncn2C[C@@H](O)C(=O)O,> 11.4 µM,8.44%,inactive,2.36%,-0.0646%,> 46 µM,> 9.22 µM,inactive,inactive,–
